Experimental findings from PubChem BioAssay (NCATS) are described below.

Activity calls are given as the source filed them. Calls follow the shape of the dose curve; as a rule, active = well fitted inhibition curve with a large enough effect; inconclusive = small, poorly fitted or top-dose-only effect; inactive = flat fitted curve, though single readings scatter.
Potency is read from the fitted curve at half-maximal effect.

This assay relates to Nanoluciferase (engineered Oplophorus gracilirostris luciferase). Briefly: Primary Nanoluciferase (NLuc) qHTS assay for identification of artifact compounds. (AID 1845222).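 As to activity, negative = inhibition: 0% = DMSO and -100% = no enzyme.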 As to conditions: NLuc-conditioned medium, Nano-Glo luminescence, 5 min; series mostly up to 54.1 µM; activity, negative = inhibition: at the top concentration. An outline of the steps: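 Luminescence from secreted NLuc (filtered, 1:55-diluted S16 cell medium) read 5 min after Nano-Glo substrate; compounds preincubated 15 min, RT. Hill fits of inhibition normalized to DMSO and no-enzyme.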
Take `CC(=O)O[C@]1(C(C)=O)CC[C@H]2[C@@H]3C[C@H](C)C4=CC(=O)CC[C@]4(C)[C@H]3CC[C@@]21C`: the “activity, negative = inhibition” value is -0.786% (inactive).
In the case of `COc1ccc(CN2CCN(C(c3ccc(F)cc3)c3ccc(F)cc3)CC2)c(OC)c1OC`, the “activity, negative = inhibition” value is -1.16% (inactive).
On the same count and under the same terms, for `CC(C)(C)NC(=O)[C@@H]1CN(Cc2cccnc2)CCN1C[C@@H](O)C[C@@H](Cc1ccccc1)C(=O)N[C@H]1c2ccccc2C[C@H]1O` the value was 0% (inactive).
Turning to `Cc1cc2c(cc1CC(=O)c1sccc1S(=O)(=O)Nc1onc(C)c1Cl)OCO2`, the Potency was 16.9 µM (active).
Regarding `CN(C)CCCOc1nn(Cc2ccccc2)c2ccccc12`, the “activity, negative = inhibition” value was -10.1% (inactive).
`COC(=O)CCc1ccc(OCC(O)CNC(C)C)cc1` (centres undefined): the “activity, negative = inhibition” value is -10.3% (inactive).
Turning to `CN1[C@@H]2CC[C@H]1CC(OC(=O)c1c[nH]c3ccccc13)C2` (some centres undefined), the “activity, negative = inhibition” value is 4.45% (inactive).
The same measure, in the same setting: for `O=c1[nH]c(=O)n([C@H]2CCCO2)cc1F` the value was 0% (inactive); for `CN1C(CCl)Nc2cc(Cl)c(S(N)(=O)=O)cc2S1(=O)=O` (centres undefined), 0% (inactive).
Still for that read-out and setting: the value for `Cc1ccc(Nc2c(F)cccc2Cl)c(CC(=O)O)c1` was -23.1% (inactive).
Still for that read-out and setting: for `CC(C)n1nc(-c2cc3cc(O)ccc3[nH]2)c2c(N)ncnc21` the value was -6.59% (inactive); for `C#C[C@]1(OC(C)=O)CC[C@H]2[C@@H]3CCC4=C[C@@H](OC(C)=O)CC[C@@H]4[C@H]3CC[C@@]21C`, -1.55% (inactive).
For `Cc1onc(-c2c(Cl)cccc2Cl)c1C(=O)N[C@@H]1C(=O)N2[C@@H]1SC(C)(C)[C@@H]2C(=O)O`, the “activity, negative = inhibition” value was 1.1% (inactive).
Still for that read-out and setting: the value for `CCCCS(=O)(=O)N[C@@H](Cc1ccc(OCCCCC2CCNCC2)cc1)C(=O)O` was 0% (inactive).
